# Assay results published in ChEMBL document CHEMBL2218924, “A broad activity screen in support of a chemogenomic map for kinase signalling research and drug discovery” (Biochem J, 2013).
# Assays:
# [1] = molecular target: T1, Casein kinase II (Homo sapiens) (UniProt P67870+P68400+P19784); settings: at 1 µM
# [2] = molecular target: T1, Casein kinase II (Homo sapiens); settings: at 10 µM
# [3] = molecular target: Casein kinase II subunit alpha' (Homo sapiens) (UniProt P19784); settings: at 1 µM
# [4] = molecular target: Casein kinase II subunit alpha' (Homo sapiens) (UniProt P19784); settings: at 10 µM
# [5] = molecular target: Dual specificity protein kinase CLK2 (Homo sapiens) (UniProt P49760); settings: at 1 µM
# [6] = molecular target: Dual specificity protein kinase CLK2 (Homo sapiens) (UniProt P49760); settings: at 10 µM
# [7] = molecular target: Dual specificity protein kinase CLK3 (Homo sapiens) (UniProt P49761); settings: at 1 µM
# [8] = molecular target: Dual specificity protein kinase CLK3 (Homo sapiens) (UniProt P49761); settings: at 10 µM
# [9] = molecular target: Tyrosine-protein kinase CSK (Homo sapiens) (UniProt P41240); settings: at 1 µM
# [10] = molecular target: Tyrosine-protein kinase CSK (Homo sapiens) (UniProt P41240); settings: at 10 µM
# Tyrosine-protein kinase CSK (Homo sapiens), sequence (P41240 2-450 limits assumed): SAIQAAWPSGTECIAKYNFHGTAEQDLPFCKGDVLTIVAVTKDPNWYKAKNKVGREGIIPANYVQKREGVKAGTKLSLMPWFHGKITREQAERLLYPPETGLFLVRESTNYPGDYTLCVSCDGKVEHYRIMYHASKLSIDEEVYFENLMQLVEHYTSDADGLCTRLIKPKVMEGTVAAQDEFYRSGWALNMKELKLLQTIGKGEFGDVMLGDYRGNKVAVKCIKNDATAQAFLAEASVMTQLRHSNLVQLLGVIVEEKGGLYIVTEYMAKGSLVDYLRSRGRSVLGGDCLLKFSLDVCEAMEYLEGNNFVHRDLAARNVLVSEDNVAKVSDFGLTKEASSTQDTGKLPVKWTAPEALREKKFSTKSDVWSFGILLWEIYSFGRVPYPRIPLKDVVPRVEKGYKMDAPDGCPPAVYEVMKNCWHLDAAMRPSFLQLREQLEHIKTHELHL
# Dual specificity protein kinase CLK3 (Homo sapiens), sequence (P49761 whole entry, looked up): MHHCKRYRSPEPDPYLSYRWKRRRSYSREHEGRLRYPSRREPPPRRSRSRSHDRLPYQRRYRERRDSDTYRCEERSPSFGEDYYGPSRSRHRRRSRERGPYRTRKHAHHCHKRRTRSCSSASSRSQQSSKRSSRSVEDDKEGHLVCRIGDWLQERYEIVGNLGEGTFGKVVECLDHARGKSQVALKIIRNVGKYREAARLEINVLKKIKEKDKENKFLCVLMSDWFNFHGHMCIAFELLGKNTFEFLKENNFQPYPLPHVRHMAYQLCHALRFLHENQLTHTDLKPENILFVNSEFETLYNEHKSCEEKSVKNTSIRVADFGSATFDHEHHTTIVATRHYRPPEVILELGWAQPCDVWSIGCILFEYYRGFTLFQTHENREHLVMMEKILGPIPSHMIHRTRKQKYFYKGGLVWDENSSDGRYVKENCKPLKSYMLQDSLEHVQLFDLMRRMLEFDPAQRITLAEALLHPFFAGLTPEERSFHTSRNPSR
# Dual specificity protein kinase CLK2 (Homo sapiens), sequence (P49760 whole entry, looked up): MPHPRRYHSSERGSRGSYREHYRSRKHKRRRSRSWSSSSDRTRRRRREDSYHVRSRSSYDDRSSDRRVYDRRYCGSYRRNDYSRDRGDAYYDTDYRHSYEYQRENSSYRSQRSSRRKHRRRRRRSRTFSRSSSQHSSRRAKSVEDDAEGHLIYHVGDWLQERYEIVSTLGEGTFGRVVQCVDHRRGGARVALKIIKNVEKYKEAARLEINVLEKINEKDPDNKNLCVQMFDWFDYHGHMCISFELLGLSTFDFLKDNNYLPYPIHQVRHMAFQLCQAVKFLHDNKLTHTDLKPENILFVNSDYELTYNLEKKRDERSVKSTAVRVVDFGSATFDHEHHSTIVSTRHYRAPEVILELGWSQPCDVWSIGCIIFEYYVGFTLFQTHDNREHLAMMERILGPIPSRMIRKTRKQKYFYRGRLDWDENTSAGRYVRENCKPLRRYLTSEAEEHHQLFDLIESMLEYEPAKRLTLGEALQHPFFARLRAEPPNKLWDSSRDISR
# T1 sequence (P19784 whole entry, looked up): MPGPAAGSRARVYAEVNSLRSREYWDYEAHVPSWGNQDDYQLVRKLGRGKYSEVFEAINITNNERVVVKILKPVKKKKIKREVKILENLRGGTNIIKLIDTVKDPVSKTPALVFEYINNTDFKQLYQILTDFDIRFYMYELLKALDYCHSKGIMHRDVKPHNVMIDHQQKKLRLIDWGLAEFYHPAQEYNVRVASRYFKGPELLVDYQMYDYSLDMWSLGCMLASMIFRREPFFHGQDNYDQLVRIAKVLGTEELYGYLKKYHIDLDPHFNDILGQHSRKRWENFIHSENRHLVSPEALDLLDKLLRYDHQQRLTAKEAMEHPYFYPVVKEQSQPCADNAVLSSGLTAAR
# T1 sequence (P67870 whole entry, looked up): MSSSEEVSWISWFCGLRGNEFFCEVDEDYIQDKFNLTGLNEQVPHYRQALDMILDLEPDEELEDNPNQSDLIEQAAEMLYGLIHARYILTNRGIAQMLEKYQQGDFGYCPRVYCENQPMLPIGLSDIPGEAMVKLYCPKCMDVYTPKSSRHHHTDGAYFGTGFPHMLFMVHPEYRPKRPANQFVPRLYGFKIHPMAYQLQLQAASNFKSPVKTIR
# T1 sequence (P68400 whole entry, looked up): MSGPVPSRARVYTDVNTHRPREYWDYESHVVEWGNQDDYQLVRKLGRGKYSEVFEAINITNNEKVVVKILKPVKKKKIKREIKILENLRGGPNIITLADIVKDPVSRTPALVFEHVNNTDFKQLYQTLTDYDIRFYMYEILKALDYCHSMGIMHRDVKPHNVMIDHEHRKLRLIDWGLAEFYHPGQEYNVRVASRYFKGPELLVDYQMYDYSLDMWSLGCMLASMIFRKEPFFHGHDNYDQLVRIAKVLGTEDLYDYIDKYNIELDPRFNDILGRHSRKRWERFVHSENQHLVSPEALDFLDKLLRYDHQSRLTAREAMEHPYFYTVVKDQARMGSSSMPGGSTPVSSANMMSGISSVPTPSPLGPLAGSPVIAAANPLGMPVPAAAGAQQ
# Casein kinase II subunit alpha' (Homo sapiens), sequence (P19784 whole entry, looked up): as the sequence (P19784 whole entry, looked up) above
smiles,measurement,setting,value
Oc1ccc(Nc2nc(-c3ccc(Cl)cc3)cs2)cc1,residual activity,[1],101%
same,residual activity,[2],97%
same,residual activity,[3],100%
same,residual activity,[4],99%
same,residual activity,[5],118%
same,residual activity,[6],101%
same,residual activity,[7],92%
same,residual activity,[8],75%
same,residual activity,[9],98%
same,residual activity,[10],113%
CN(C)c1ccc(/C=C2\C(=O)Nc3ccccc32)cc1,residual activity,[1],87%
same,residual activity,[2],108%
same,residual activity,[3],115%
same,residual activity,[4],96%
same,residual activity,[5],86%
same,residual activity,[6],48%
same,residual activity,[7],77%
same,residual activity,[8],13%
same,residual activity,[9],116%
same,residual activity,[10],119%
CC(=O)O/N=C1\C(=C2\C(=O)Nc3cc(Br)ccc32)Nc2ccccc21,residual activity,[1],96%
same,residual activity,[2],90%
same,residual activity,[3],102%
same,residual activity,[4],89%
same,residual activity,[5],102%
same,residual activity,[6],65%
same,residual activity,[7],82%
same,residual activity,[8],76%
same,residual activity,[9],104%
same,residual activity,[10],86%
COc1cc2ncc(-c3ccccc3)nc2cc1OC,residual activity,[7],92%
same,residual activity,[8],81%
same,residual activity,[10],94%
Oc1c2ccccc2c2c3c(cccc13)N=N2,residual activity,[1],60%
same,residual activity,[2],19%
same,residual activity,[3],59%
same,residual activity,[4],18%
same,residual activity,[5],36%
same,residual activity,[6],21%
same,residual activity,[7],72%
same,residual activity,[8],34%
same,residual activity,[9],105%
same,residual activity,[10],93%
c1ccc(-c2n[nH]c3c2oc2ccccc23)cc1,residual activity,[1],86%
same,residual activity,[3],119%
same,residual activity,[4],94%
same,residual activity,[5],91%
same,residual activity,[6],80%
same,residual activity,[7],86%
same,residual activity,[8],14%
O=C(Nc1cccc(Nc2nccc(Nc3cccc(C(F)(F)F)c3)n2)c1)C1CC1,residual activity,[1],75%
same,residual activity,[2],109%
same,residual activity,[3],108%
same,residual activity,[4],72%
same,residual activity,[5],71%
same,residual activity,[6],82%
same,residual activity,[7],76%
same,residual activity,[8],9%
same,residual activity,[9],115%
same,residual activity,[10],100%
O=C(Nc1cccc(Nc2cc(Nc3cccc(C(F)(F)F)c3)ncn2)c1)C1CC1,residual activity,[1],107%
same,residual activity,[2],104%
same,residual activity,[3],114%
same,residual activity,[4],103%
same,residual activity,[5],99%
same,residual activity,[6],101%
same,residual activity,[7],89%
same,residual activity,[8],32%
same,residual activity,[9],114%
same,residual activity,[10],96%
c1ccc(-c2n[nH]cc2-c2ccnc3ccccc23)nc1,residual activity,[1],104%
same,residual activity,[2],105%
same,residual activity,[6],86%
same,residual activity,[7],86%
same,residual activity,[8],132%
Nc1cccc(-c2cc3c(Oc4cccc(O)c4)ncnc3[nH]2)c1,residual activity,[1],101%
same,residual activity,[2],105%
same,residual activity,[5],93%
same,residual activity,[6],50%
same,residual activity,[7],75%
same,residual activity,[8],63%
same,residual activity,[9],79%
same,residual activity,[10],21%
COc1cc2ncnc(Nc3ccc(O)c(Br)c3)c2cc1OC,residual activity,[1],58%
same,residual activity,[2],44%
same,residual activity,[3],97%
same,residual activity,[4],38%
same,residual activity,[5],80%
same,residual activity,[6],30%
same,residual activity,[7],82%
same,residual activity,[8],118%
same,residual activity,[9],90%
same,residual activity,[10],76%
Cc1cccc(-c2[nH]c(C(C)(C)C)nc2-c2ccc3c(c2)OCO3)n1,residual activity,[2],132%
same,residual activity,[7],90%
same,residual activity,[8],145%
Nc1n[nH]c2nnc(-c3c(-c4ccccc4)nn4ccccc34)cc12,residual activity,[1],98%
same,residual activity,[2],85%
same,residual activity,[3],101%
same,residual activity,[4],92%
same,residual activity,[5],98%
same,residual activity,[6],84%
same,residual activity,[7],84%
same,residual activity,[8],90%
same,residual activity,[9],107%
same,residual activity,[10],103%
COc1ccc(OC)c2c(=S)c3ccccc3[nH]c12,residual activity,[1],103%
same,residual activity,[2],79%
same,residual activity,[3],81%
same,residual activity,[4],97%
same,residual activity,[5],99%
same,residual activity,[6],74%
same,residual activity,[7],90%
same,residual activity,[8],81%
same,residual activity,[9],109%
same,residual activity,[10],105%
COc1cc2ncnc(Nc3ccc(Oc4ccccc4)cc3)c2cc1OC,residual activity,[1],93%
same,residual activity,[2],100%
same,residual activity,[3],114%
same,residual activity,[4],108%
same,residual activity,[5],108%
same,residual activity,[6],106%
same,residual activity,[7],82%
same,residual activity,[8],99%
same,residual activity,[9],12%
same,residual activity,[10],3%
O=C1Nc2ccc(Br)cc2/C1=C\c1cc2c([nH]1)CCCC2,residual activity,[1],77%
same,residual activity,[2],117%
same,residual activity,[3],120%
same,residual activity,[5],106%
same,residual activity,[6],101%
same,residual activity,[8],53%
same,residual activity,[9],118%
same,residual activity,[10],102%
O=C(O)c1ccc2c3c1cccc3c(=O)n1c3ccccc3nc21,residual activity,[1],22%
same,residual activity,[2],-4%
same,residual activity,[3],18%
same,residual activity,[4],4%
same,residual activity,[5],77%
same,residual activity,[6],27%
same,residual activity,[7],77%
same,residual activity,[8],32%
same,residual activity,[9],102%
same,residual activity,[10],88%
O=C1NC(=O)c2cc(Nc3ccc(F)cc3)c(Nc3ccc(F)cc3)cc21,residual activity,[1],90%
same,residual activity,[2],110%
same,residual activity,[3],125%
same,residual activity,[4],96%
same,residual activity,[5],100%
same,residual activity,[6],40%
same,residual activity,[7],79%
same,residual activity,[8],129%
same,residual activity,[9],98%
same,residual activity,[10],93%
Cc1cncc2cccc(S(=O)(=O)N3CCCN(C(=O)CN)C[C@H]3C)c12,residual activity,[3],128%
same,residual activity,[4],98%
same,residual activity,[7],76%
same,residual activity,[8],98%
CC#CC(=O)Nc1cc2c(Nc3ccc(F)c(Cl)c3)ncnc2cn1,residual activity,[1],78%
same,residual activity,[2],114%
same,residual activity,[3],120%
same,residual activity,[4],86%
same,residual activity,[5],103%
same,residual activity,[6],88%
same,residual activity,[7],83%
same,residual activity,[8],125%
same,residual activity,[9],103%
same,residual activity,[10],99%
N#CC(C#N)=C(N)/C(C#N)=C/c1ccc(O)cc1,residual activity,[1],91%
same,residual activity,[2],85%
same,residual activity,[3],120%
same,residual activity,[4],86%
same,residual activity,[7],87%
same,residual activity,[8],126%
O=C1c2ccccc2-[n+]2ccc3c([nH]c4ccccc43)c21,residual activity,[1],87%
same,residual activity,[2],71%
same,residual activity,[3],104%
same,residual activity,[4],85%
same,residual activity,[5],114%
same,residual activity,[6],103%
same,residual activity,[7],79%
same,residual activity,[8],72%
same,residual activity,[9],86%
same,residual activity,[10],88%
Nc1nc(Nc2ccc(S(N)(=O)=O)cc2)nn1C(=S)Nc1c(F)cccc1F,residual activity,[1],100%
same,residual activity,[2],85%
same,residual activity,[3],95%
same,residual activity,[4],62%
same,residual activity,[5],-2%
same,residual activity,[6],2%
same,residual activity,[7],-4%
same,residual activity,[8],-5%
same,residual activity,[10],99%
Cc1cc2ncc(-c3ccccc3)nc2cc1C,residual activity,[6],98%
same,residual activity,[7],98%
same,residual activity,[8],96%
CO[C@@H]1[C@H](N(C)C(=O)c2ccccc2)C[C@H]2O[C@]1(C)n1c3ccccc3c3c4c(c5c6ccccc6n2c5c31)C(=O)NC4,residual activity,[1],73%
same,residual activity,[2],97%
same,residual activity,[3],117%
same,residual activity,[4],102%
same,residual activity,[5],17%
same,residual activity,[6],9%
same,residual activity,[8],4%
same,residual activity,[9],82%
same,residual activity,[10],78%
CCN(CC)C(=O)c1ccc(Nc2nc(OCC3CCCCC3)c3nc[nH]c3n2)cc1,residual activity,[3],101%
same,residual activity,[4],75%
same,residual activity,[5],25%
same,residual activity,[6],6%
same,residual activity,[7],65%
same,residual activity,[8],20%
same,residual activity,[10],44%
C[C@@H](N)[C@H]1CC[C@H](C(=O)Nc2ccncc2)CC1,residual activity,[2],87%
same,residual activity,[3],93%
same,residual activity,[5],97%
same,residual activity,[6],66%
same,residual activity,[7],99%
same,residual activity,[8],90%
same,residual activity,[9],106%
same,residual activity,[10],93%
Cn1cnc2cc3c(Nc4cccc(Br)c4)ncnc3cc21,residual activity,[1],87%
same,residual activity,[2],119%
same,residual activity,[3],126%
same,residual activity,[4],89%
same,residual activity,[5],106%
same,residual activity,[6],75%
same,residual activity,[7],91%
same,residual activity,[8],112%
same,residual activity,[9],105%
same,residual activity,[10],97%
CO[C@H]1C[C@@H]2CC[C@@H](C)[C@@](O)(O2)C(=O)C(=O)N2CCCC[C@H]2C(=O)O[C@H]([C@H](C)C[C@@H]2CC[C@@H](O)[C@H](OC)C2)CC(=O)[C@H](C)/C=C(\C)[C@@H](O)[C@@H](OC)C(=O)[C@H](C)C[C@H](C)/C=C/C=C/C=C/1C,residual activity,[1],99%
same,residual activity,[2],98%
same,residual activity,[4],105%
same,residual activity,[5],118%
same,residual activity,[6],137%
same,residual activity,[7],80%
same,residual activity,[8],95%
same,residual activity,[9],112%
same,residual activity,[10],95%
Oc1ccc(-c2nc(-c3ccc(F)cc3)c(-c3ccncc3)[nH]2)cc1,residual activity,[1],107%
same,residual activity,[2],107%
same,residual activity,[3],122%
same,residual activity,[4],97%
same,residual activity,[5],123%
same,residual activity,[6],104%
same,residual activity,[7],94%
same,residual activity,[8],90%
same,residual activity,[9],126%
same,residual activity,[10],104%
Cc1ccc(NC2=CC(=O)c3sc(C)nc3C2=O)cc1,residual activity,[1],100%
same,residual activity,[2],101%
same,residual activity,[3],100%
same,residual activity,[4],107%
same,residual activity,[5],111%
same,residual activity,[6],109%
same,residual activity,[7],95%
same,residual activity,[8],88%
same,residual activity,[9],98%
same,residual activity,[10],95%
CNc1cc2c(Nc3cccc(Br)c3)ncnc2cn1,residual activity,[1],90%
same,residual activity,[2],89%
same,residual activity,[3],118%
same,residual activity,[4],96%
same,residual activity,[5],113%
same,residual activity,[6],98%
same,residual activity,[7],95%
same,residual activity,[8],33%
same,residual activity,[9],109%
same,residual activity,[10],92%
N#Cc1cnc2cnc(NCc3cccnc3)cc2c1Nc1ccc(F)c(Cl)c1,residual activity,[4],100%
same,residual activity,[7],84%
same,residual activity,[8],51%
same,residual activity,[9],93%
same,residual activity,[10],75%
c1ccc2c(-c3ccncc3)c[nH]c2c1,residual activity,[1],78%
same,residual activity,[2],95%
same,residual activity,[4],90%
same,residual activity,[5],112%
same,residual activity,[6],85%
same,residual activity,[7],87%
same,residual activity,[8],108%
CC(=O)c1ccc(N2CCOCC2)cc1O,residual activity,[1],81%
same,residual activity,[2],108%
same,residual activity,[4],93%
same,residual activity,[6],101%
same,residual activity,[8],91%
Ic1cccc(CSc2nnc(-c3ccncc3)o2)c1,residual activity,[1],87%
same,residual activity,[2],87%
same,residual activity,[3],101%
same,residual activity,[4],97%
same,residual activity,[5],12%
same,residual activity,[6],13%
same,residual activity,[7],65%
same,residual activity,[8],45%
same,residual activity,[9],104%
same,residual activity,[10],94%
CN(C)CCCn1cc(C2=C(c3c[nH]c4ccccc34)C(=O)NC2=O)c2ccccc21,residual activity,[1],107%
same,residual activity,[2],101%
same,residual activity,[4],104%
same,residual activity,[5],14%
same,residual activity,[6],2%
same,residual activity,[7],66%
same,residual activity,[8],21%
same,residual activity,[9],122%
same,residual activity,[10],100%
COc1cc2ncnc(Nc3ccc(NC(=O)c4ccccc4)cc3)c2cc1OC,residual activity,[1],98%
same,residual activity,[2],111%
same,residual activity,[3],110%
same,residual activity,[4],107%
same,residual activity,[5],107%
same,residual activity,[6],82%
same,residual activity,[7],83%
same,residual activity,[8],39%
same,residual activity,[10],92%
